For some of these results: Entries with a potency or affinity are not part of this list.
How the values were obtained:
Parameters in all cases: scale not given: direction of the effect not stated beside the values
[1] = target: Protein translocase subunit SecA (Escherichia coli (strain K12)) (UniProt P10408); assay: Assay to Identify E. coli SecA ATPase Inhibitors; format: functional; conditions: 30 µM
[2] = target: T1, Ubiquitin-activating enzyme e1, putative (Leishmania donovani (strain BPK282A1)) (UniProt E9BSI1); assay: Leishmania donovani Ubiquitin Activating Enzyme (LdE1); format: functional; conditions: 30 µM
T1 sequence (whole entry): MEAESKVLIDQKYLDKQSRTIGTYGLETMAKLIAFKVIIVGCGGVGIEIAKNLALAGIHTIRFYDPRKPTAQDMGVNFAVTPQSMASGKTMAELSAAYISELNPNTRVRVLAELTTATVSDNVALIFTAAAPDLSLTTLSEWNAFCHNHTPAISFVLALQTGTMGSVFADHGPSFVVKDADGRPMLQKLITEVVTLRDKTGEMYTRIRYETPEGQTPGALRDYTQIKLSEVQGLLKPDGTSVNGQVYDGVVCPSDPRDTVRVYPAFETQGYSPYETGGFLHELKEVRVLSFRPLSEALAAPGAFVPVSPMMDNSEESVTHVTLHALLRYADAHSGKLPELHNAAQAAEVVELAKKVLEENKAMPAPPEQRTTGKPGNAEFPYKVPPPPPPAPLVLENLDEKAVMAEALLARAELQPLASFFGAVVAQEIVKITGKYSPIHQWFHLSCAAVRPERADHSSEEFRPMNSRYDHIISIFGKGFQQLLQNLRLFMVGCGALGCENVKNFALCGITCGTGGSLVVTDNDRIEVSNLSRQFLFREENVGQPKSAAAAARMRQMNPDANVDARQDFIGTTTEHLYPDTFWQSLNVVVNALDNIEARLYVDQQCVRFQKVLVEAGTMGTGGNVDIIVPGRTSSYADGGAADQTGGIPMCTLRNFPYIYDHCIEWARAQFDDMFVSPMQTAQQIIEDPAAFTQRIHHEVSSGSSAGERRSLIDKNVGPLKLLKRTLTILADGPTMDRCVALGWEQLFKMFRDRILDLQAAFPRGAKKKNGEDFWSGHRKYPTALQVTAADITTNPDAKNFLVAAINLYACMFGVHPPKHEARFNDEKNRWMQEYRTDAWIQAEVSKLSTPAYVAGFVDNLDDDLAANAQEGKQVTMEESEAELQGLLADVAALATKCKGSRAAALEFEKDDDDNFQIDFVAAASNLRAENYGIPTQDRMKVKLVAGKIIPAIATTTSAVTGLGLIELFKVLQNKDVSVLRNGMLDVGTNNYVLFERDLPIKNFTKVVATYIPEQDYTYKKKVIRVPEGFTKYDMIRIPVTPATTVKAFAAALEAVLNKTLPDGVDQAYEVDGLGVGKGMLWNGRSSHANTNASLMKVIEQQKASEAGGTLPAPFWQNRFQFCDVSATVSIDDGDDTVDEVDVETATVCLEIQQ

[3] = target: AMP-activated protein kinase, AMPK (Homo sapiens) (UniProt P54646+O43741+P54619+Q9UGJ0+Q9Y478+Q13131+Q9UGI9); assay: AMP-dependent Kinase enzyme assay. An in vitro enzyme assay that detects ADP turnover that is directly proportional to AMPK activity. This uses naive AMPK that is activated during the assay with MK-8722; format: functional; conditions: 30 µM
[4] = target: Sialic acid-binding Ig-like lectin 9 (Homo sapiens) (UniProt Q9Y336); assay: Hs-Siglec9 ALPHAscreen SOP 20170721; conditions: 10 µM
Trypanosoma cruzi = assay: Trypanosoma cruzi phosphomannomutase and mannose-1-phosphate guanylyltransferase assay; format: functional; conditions: 10 µM
[5] = target: T2, Arginase-2, mitochondrial (Homo sapiens) (UniProt P78540); assay: in vitro enzyme assay to detect the production of urea directly proportional to the activity of Arginase II; format: functional; conditions: 33.3 µM; also: in the data most compounds retested in dose-response had high values
T2 sequence (whole entry): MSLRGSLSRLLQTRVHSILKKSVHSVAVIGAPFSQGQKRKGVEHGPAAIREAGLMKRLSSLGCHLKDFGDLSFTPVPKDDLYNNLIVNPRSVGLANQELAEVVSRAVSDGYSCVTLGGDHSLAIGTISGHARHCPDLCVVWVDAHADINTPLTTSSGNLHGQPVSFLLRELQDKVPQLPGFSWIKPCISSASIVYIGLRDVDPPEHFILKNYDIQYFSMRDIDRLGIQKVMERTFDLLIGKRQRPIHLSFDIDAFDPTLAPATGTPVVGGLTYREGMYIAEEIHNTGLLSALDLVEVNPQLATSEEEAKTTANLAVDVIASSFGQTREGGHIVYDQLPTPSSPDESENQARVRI

[6] = target: T3, Proteasome subunit beta (Trypanosoma cruzi) (UniProt O96673); assay: Trypanosoma cruzi proteasome chymotrypsin-like activity (TcProtChymo) assay.; also: in the data most compounds retested in dose-response had high values; format: functional; conditions: 9.37 µM
T3 sequence (whole entry): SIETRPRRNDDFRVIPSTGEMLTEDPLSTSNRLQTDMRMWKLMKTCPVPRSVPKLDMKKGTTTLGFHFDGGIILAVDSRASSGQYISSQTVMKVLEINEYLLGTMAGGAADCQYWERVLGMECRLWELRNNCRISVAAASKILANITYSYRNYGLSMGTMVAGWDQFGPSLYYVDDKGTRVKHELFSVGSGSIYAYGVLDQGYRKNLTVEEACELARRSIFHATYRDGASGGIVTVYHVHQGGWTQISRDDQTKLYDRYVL

Homo sapiens = species: Homo sapiens; assay: To identify inhibition of the IFN signalling (Jak-Stat) pathway via expression of an eGFP reporter gene under the control of an IFN-stimulated response element (ISRE) containing MxA promoter.; format: functional; conditions: 30 µM
[7] = target: T4, Tyrosyl-tRNA synthetase, putative (Trypanosoma cruzi (strain CL Brener)) (UniProt Q4DSP6); assay: Trypanosoma cruzi tyrosyl tRNA synthetase (TcYRS) _High Tyrosine SOP; format: functional; conditions: 30 µM; also: in the data most compounds retested in dose-response had high values
T4 sequence (whole entry): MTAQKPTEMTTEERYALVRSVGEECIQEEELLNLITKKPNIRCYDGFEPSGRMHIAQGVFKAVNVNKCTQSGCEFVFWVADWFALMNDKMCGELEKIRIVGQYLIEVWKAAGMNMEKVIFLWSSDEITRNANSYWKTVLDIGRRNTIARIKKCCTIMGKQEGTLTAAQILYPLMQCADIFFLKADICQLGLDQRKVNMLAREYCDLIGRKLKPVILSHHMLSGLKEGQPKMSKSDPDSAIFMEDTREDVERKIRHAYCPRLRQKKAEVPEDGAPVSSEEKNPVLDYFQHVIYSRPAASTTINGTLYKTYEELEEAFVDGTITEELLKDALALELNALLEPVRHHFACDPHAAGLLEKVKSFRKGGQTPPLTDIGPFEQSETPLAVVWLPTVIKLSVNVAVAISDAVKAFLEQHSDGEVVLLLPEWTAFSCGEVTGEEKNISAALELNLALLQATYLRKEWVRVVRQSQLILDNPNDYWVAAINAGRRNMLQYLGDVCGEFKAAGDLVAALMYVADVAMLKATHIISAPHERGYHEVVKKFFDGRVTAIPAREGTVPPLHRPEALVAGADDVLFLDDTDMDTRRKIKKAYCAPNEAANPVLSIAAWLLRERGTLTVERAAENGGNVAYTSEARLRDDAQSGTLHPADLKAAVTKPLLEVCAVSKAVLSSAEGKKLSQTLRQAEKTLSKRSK

[8] = target: T4, Tyrosyl-tRNA synthetase, putative (Trypanosoma cruzi (strain CL Brener)); assay: Trypanosoma cruzi tyrosyl tRNA synthetase (TcYRS) SOP; format: functional; conditions: 30 µM
[9] = target: Chromo domain-containing protein 1 (Saccharomyces cerevisiae (strain ATCC 204508 / S288c) (Baker's yeast)) (UniProt P32657); assay: ScCHD-1 Enzyme Inhibition Assay; format: functional; conditions: 30 µM; also: in the data most compounds retested in dose-response had high values
Chain of Chromo domain-containing protein 1 (Saccharomyces cerevisiae (strain ATCC 204508 / S288c) (Baker's yeast)) (P32657 whole entry, the tested form may be a part): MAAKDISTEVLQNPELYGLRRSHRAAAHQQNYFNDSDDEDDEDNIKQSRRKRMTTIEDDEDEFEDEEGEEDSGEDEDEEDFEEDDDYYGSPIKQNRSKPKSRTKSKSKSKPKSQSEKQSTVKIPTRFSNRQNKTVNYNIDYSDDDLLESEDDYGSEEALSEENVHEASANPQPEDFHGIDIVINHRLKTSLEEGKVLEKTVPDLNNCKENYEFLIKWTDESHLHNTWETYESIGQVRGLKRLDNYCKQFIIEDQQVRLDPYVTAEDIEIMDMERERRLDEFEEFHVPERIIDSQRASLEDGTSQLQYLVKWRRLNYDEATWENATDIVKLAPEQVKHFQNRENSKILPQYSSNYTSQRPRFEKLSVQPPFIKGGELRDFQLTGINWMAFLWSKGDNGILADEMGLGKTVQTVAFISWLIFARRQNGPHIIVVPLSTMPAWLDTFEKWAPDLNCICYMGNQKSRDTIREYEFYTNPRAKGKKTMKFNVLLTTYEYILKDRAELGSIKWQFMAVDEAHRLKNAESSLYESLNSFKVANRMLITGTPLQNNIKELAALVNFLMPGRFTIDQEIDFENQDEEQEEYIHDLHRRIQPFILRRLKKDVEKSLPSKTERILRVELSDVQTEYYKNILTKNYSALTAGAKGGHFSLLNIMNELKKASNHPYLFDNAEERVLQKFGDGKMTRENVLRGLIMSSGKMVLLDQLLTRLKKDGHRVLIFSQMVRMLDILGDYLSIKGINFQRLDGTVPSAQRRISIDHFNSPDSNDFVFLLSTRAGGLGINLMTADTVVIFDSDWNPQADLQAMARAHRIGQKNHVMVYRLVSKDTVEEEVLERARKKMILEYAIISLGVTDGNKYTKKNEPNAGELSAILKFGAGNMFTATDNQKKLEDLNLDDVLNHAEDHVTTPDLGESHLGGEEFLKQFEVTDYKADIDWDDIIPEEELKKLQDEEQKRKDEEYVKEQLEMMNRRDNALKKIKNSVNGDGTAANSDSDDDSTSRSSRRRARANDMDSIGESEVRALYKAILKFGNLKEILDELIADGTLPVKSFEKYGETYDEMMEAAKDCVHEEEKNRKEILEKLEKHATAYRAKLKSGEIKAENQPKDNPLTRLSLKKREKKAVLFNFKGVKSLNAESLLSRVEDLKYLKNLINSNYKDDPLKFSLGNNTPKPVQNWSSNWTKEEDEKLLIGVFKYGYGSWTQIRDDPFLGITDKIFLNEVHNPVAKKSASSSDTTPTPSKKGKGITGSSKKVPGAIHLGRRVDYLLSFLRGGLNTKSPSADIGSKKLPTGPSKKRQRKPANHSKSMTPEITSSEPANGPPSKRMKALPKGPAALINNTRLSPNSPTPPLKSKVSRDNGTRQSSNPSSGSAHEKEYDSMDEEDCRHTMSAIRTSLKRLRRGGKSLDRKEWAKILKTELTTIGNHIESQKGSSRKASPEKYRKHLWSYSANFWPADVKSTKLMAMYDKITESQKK

Chain of Sialic acid-binding Ig-like lectin 9 (Homo sapiens) (Q9Y336 whole entry): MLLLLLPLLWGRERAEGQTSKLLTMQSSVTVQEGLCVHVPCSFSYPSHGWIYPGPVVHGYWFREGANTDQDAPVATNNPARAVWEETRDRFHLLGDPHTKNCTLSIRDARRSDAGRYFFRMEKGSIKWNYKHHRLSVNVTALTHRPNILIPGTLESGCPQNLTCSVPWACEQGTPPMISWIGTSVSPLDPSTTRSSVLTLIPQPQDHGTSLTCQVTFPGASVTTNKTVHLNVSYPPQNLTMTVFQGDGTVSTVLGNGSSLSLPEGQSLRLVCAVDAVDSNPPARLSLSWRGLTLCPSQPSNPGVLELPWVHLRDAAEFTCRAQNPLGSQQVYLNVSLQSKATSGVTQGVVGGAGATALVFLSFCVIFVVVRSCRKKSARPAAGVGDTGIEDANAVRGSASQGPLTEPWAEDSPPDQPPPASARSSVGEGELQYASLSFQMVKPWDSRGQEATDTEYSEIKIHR
Chain of Protein translocase subunit SecA (Escherichia coli (strain K12)) (P10408 whole entry): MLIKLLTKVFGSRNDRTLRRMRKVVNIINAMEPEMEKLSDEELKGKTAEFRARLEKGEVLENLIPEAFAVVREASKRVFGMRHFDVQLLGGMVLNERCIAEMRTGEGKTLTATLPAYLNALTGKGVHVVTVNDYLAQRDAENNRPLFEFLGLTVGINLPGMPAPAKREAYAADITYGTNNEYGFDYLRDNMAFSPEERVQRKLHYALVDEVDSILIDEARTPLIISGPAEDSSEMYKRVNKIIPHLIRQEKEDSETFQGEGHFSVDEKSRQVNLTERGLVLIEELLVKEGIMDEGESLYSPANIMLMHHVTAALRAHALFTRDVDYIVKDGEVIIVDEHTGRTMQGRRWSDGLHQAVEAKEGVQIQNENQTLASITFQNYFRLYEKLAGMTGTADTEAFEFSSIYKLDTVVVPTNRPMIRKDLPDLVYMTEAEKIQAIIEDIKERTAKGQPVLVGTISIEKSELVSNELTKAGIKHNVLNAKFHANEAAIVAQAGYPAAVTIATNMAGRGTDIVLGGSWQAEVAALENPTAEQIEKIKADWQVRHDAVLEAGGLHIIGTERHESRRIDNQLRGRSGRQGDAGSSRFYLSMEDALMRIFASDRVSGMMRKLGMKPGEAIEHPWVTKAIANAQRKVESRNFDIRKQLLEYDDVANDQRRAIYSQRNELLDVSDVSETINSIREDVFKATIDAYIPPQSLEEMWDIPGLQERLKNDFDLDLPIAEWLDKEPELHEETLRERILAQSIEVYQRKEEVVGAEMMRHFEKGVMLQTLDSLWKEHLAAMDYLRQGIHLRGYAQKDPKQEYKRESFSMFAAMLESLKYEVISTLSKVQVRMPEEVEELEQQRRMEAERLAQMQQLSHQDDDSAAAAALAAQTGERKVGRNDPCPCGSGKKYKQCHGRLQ

SMILES	Percent Effect [1]	Percent Effect [2]	Percent Effect [3]	Percent Effect [4]	Percent Effect (Trypanosoma cruzi)	Percent Effect [5]	Percent Effect [6]	Percent Effect (Homo sapiens)	Percent Effect [7]	Percent Effect [8]	Percent Effect [9]
CCC(O)CNC(=O)C1(N(C)Cc2ccccc2)Cc2ccccc2C1 (stereo unspecified)	-4.2%	2.67%	3.26%	-1.75%	-2.63%	3.12%	8.72%	-26.6%	1.64%	8.64%	-5.97%
Cc1noc(C(C)C)c1C(=O)NCC(c1cccc(F)c1)N(C)C (stereo unspecified)	0.211%	-2.53%	0.144%	-2.52%	-1.6%	5.32%	-7.45%	2.06%	2.46%	-8.86%	2.02%
O=C(Cc1ccc2c(c1)OCO2)N1CCCN(c2ccccc2)CC1	-6.04%	13.7%	3.46%	5.03%	0.992%	-2%	4.54%	10.8%	3.12%	11.1%	-0.294%
COc1ccc(NCc2nc(=O)n(CCC(C)C)[nH]2)cc1	-3.47%	10.5%	11.6%	5.94%	-0.0974%	-8.28%	8.92%	-19%	4.25%	10.4%	-2.13%
COc1c(CNC(c2ccc(F)cc2)C(C)(C)C)c(C)nn1C (stereo unspecified)	-1.68%	5.26%	-4.48%	2.41%	-6.01%	-7.28%	4.84%	30.8%	0.49%	-4.88%	-5.33%
O=C(CCc1cc2n(n1)CCCN(C(=O)c1cccnc1)C2)NC1CC1	-2.13%	4.17%	-1.68%	-4.93%	-3.21%	-2.21%	10.7%	4.24%	0%	7.69%	-2.05%
CCOc1ccc(NC(=O)NCc2csc(NC)n2)cc1C	-1.88%	10.8%	-11.1%	14.3%	1.95%	0.924%	-1.26%	19.8%	12.9%	23.2%	-3.54%
CN(CC1CCCO1)C1CCN(CCc2ccccn2)CC1 (stereo unspecified)	-1.45%	0%	-5.1%	7.51%	-1.95%	0.924%	-0.898%	7.31%	3.96%	1.22%	8.88%
Cc1nc(CCNC(=O)C2CC(=O)N(C(C)(C)C)C2)sc1C (stereo unspecified)	-4.83%	0%	-1.25%	5.84%	-1.19%	-3.59%	8.82%	-0.947%	5.21%	11.1%	-3.8%
O=C(c1cccs1)N1CCC2(C1)c1ccccc1S(=O)(=O)N2CC1CC1 (stereo unspecified)	-4.28%	2.67%	12.3%	1.53%	-0.197%	-8.62%	2.03%	17.7%	5.32%	6.41%	1.11%
CC(C)(C)c1ccn(C2(C(=O)O)CCN(c3nccc(N)n3)CC2)n1	-4.48%	-6.94%	0.972%	0.435%	-2.23%	-0.442%	10.7%	0.112%	3.16%	-5.13%	6.06%
